Assay results taken from PMC5540273 (PLoS ONE, 2017).

Tests used:
Conditions in all cases: concentration: 1 μM, replicates: in singlicate; n = 1
[1] = system: T1, RSK4(Kin.Dom.1-N-terminal)
T1 construct: gene RPS6KA6

[2] = system: T2, RSK4(Kin.Dom.2-C-terminal)
T2 construct: gene RPS6KA6

S6K1 = system: S6K1
SBK1 = system: SBK1
SGK2 = system: SGK2
SGK3 = system: SGK3
SGK = system: SGK
SIK2 = system: SIK2
SIK = system: SIK
SLK = system: SLK
SNARK = system: T3, SNARK
T3 construct: gene NUAK2

SNRK = system: SNRK
SRC = system: SRC
SRMS = system: SRMS
SRPK1 = system: SRPK1
SRPK2 = system: SRPK2
SRPK3 = system: SRPK3
STK16 = system: STK16
STK33 = system: STK33
STK35 = system: STK35
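Also: KINOMEscan kinase panel screen.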

| Structure (SMILES) | %Inh [1] [%] | %Inh [2] [%] | %Inh (S6K1) [%] | %Inh (SBK1) [%] | %Inh (SGK2) [%] | %Inh (SGK3) [%] | %Inh (SGK) [%] | %Inh (SIK2) [%] | %Inh (SIK) [%] | %Inh (SLK) [%] | %Inh (SNARK) [%] | %Inh (SNRK) [%] | %Inh (SRC) [%] | %Inh (SRMS) [%] | %Inh (SRPK1) [%] | %Inh (SRPK2) [%] | %Inh (SRPK3) [%] | %Inh (STK16) [%] | %Inh (STK33) [%] | %Inh (STK35) [%] |
| --- | --- | --- | --- | --- | --- | --- | --- | --- | --- | --- | --- | --- | --- | --- | --- | --- | --- | --- | --- | --- |
| CN(c1ccc2c(c1)nc(NCc1ccccc1)n2C)c1ccnc(Nc2ccc(CS(C)(=O)=O)cc2)n1.Cl [GW811603] | 0 | 0 | 0 | 0 | 24 | 0 | 13 | 10 | 9 | 38 | 0 | 0 | 32 | 5 | 0 | 30 | 34 | 54 | 0 | 0 |
| O=C(Nc1n[nH]c2nc(-c3ccccc3)ccc12)C1CC1 [SB-708999] | 30 | 1 | 17 | 9 | 15 | 47 | 23 | 0 | 28 | 12 | 56 | 0 | 0 | 0 | 22 | 23 | 7 | 16 | 0 | 1 |
| Nc1ncc(-c2ccc3nccc(-c4ccncc4)c3c2)cc1S(=O)(=O)N1CCCCC1 [GSK1693850] | 8 | 50 | 7 | 14 | 0 | 17 | 0 | 0 | 0 | 69 | 22 | 0 | 0 | 0 | 20 | 0 | 0 | 21 | 55 | 0 |
| CC(=O)Nc1cn2nc(Oc3cccc(NC(=O)c4cccc(C(F)(F)F)c4)c3)ccc2n1 | 0 | 9 | 0 | 0 | 1 | 0 | 0 | 18 | 32 | 21 | 0 | 0 | 99.9 | 11 | 0 | 22 | 9 | 10 | 3 | 1 |
| Cl.O=C(Nc1ccc(Oc2ccc3[nH]c(NC(=O)c4ccco4)nc3c2)cc1)Nc1cc(C(F)(F)F)ccc1F [GW683134] | 0 | 13 | 45 | 3 | 14 | 0 | 0 | 0 | 0 | 83 | 0 | 0 | 23 | 0 | 51 | 0 | 100 | 0 | 76 | 6 |
| O=C(O)C(F)(F)F.O=c1[nH]ccc2nc(N[C@@H]3CCNC3)nc(Nc3ccc4c(c3)S(=O)(=O)CC4)c12 [GSK2181306] | 97.8 | 59 | 92.7 | 90.1 | 91.7 | 98.6 | 97.2 | 73 | 18 | 99.7 | 99 | 25 | 48 | 0 | 92.1 | 0 | 88 | 96.9 | 100 | 90.6 |
| O=C1NC(=O)C(c2ccccc2Cl)=C1Nc1cccc(Cl)c1 [SB-342409] | 0 | 9 | 7 | 8 | 0 | 5 | 0 | 0 | 5 | 96.5 | 0 | 11 | 0 | 0 | 21 | 0 | 23 | 13 | 0 | 6 |
| CN(C)c1ncnc2nc[nH]c12 [SKF-31736] | 28 | 8 | 29 | 0 | 23 | 0 | 14 | 0 | 0 | 0 | 0 | 0 | 0 | 20 | 0 | 10 | 17 | 0 | 0 | 0 |
| COc1cc(Nc2ccnc3cc(-c4ccncc4)ccc23)cc(OC)c1OC.Cl [GW494610] | 19 | 0 | 17 | 100 | 5 | 2 | 19 | 74 | 91.5 | 49 | 0 | 0 | 96.1 | 0 | 0 | 0 | 18 | 0 | 0 | 6 |
| CC(C)c1nc(-c2cccc(NS(=O)(=O)c3c(F)cccc3F)c2)c(-c2ccnc(Nc3ccc(N4CCOCC4)nc3)n2)s1.Cl [GSK1723980] | 0 | 19 | 29 | 20 | 0 | 15 | 34 | 90.8 | 99.4 | 73 | 0 | 0 | 100 | 99.7 | 48 | 0 | 0 | 30 | 62 | 30 |
| Cc1ccc(O)cc1Nc1ccnc2ccc(C(C)(C)C)cc12 [GW856805] | 31 | 1 | 13 | 53 | 13 | 1 | 25 | 0 | 42 | 12 | 19 | 34 | 99.9 | 19 | 24 | 8 | 9 | 43 | 11 | 0 |
| CN(c1ccc(NC(=O)Nc2cccc(Cl)c2)cc1)c1ccnc(N)n1.Cl [GW830707] | 0 | 0 | 0 | 3 | 0 | 0 | 0 | 0 | 0 | 20 | 0 | 0 | 15 | 3 | 3 | 0 | 8 | 6 | 2 | 0 |
| COC(=O)Nc1nc2ccc(Oc3ccc(NC(=O)Nc4cc(C(F)(F)F)ccc4F)cc3)cc2[nH]1.Cl [GW654607] | 0 | 16 | 21 | 17 | 8 | 5 | 0 | 0 | 0 | 85 | 0 | 0 | 16 | 3 | 61 | 0 | 13 | 10 | 73 | 0 |
| COc1ccc(C)c(Nc2ccnc(Nc3ccc(-c4cnc[nH]4)cc3)n2)c1.Cl [GW784041] | 0 | 0 | 0 | 0 | 0 | 12 | 0 | 71 | 28 | 70 | 0 | 0 | 86 | 0 | 32 | 0 | 30 | 15 | 0 | 12 |
| COc1ccc(NC(=O)c2ccoc2)cc1-c1ccc(C(=O)NCC2CC2)cc1 [GW810437] | 8 | 0 | 9 | 48 | 0 | 19 | 25 | 0 | 0 | 0 | 18 | 12 | 10 | 25 | 0 | 0 | 12 | 0 | 0 | 0 |
| COc1cc(Nc2nccc(N3CCC(NC(=O)Nc4ccc5c(c4)OCO5)C3)n2)cc(OC)c1OC (stereo not shown) [GSK1379766] | 0 | 14 | 17 | 10 | 0 | 11 | 0 | 0 | 8 | 36 | 13 | 0 | 0 | 0 | 45 | 0 | 0 | 72 | 0 | 0 |
| Cc1ccc(O)cc1Nc1ccnc2cc(-c3ccc(CN4CCCCC4)o3)ccc12 [GW557777] | 0 | 87 | 0 | 0 | 0 | 0 | 1 | 83 | 97.8 | 34 | 11 | 0 | 100 | 23 | 32 | 0 | 15 | 22 | 61 | 0 |
| Cc1ccc(-c2ccc3occ(-c4ccc(S(C)=O)cc4)c3c2)nn1 (stereo not shown) | 0 | 0 | 5 | 0 | 0 | 0 | 0 | 7 | 0 | 12 | 0 | 0 | 6 | 0 | 0 | 6 | 0 | 12 | 0 | 0 |
| CC(C)c1nc(-c2ccc(F)c(NS(=O)(=O)c3c(F)cccc3F)c2)c(-c2ccnc(Nc3ccc(N4CCOCC4)nc3)n2)s1 [GSK1804250] | 0 | 16 | 3 | 25 | 8 | 20 | 25 | 88 | 99.5 | 91.4 | 17 | 0 | 100 | 99.9 | 54 | 0 | 18 | 39 | 8 | 74 |
| COc1cccc(CC(=O)N2CCc3cc(-c4cn(C)c5ncnc(N)c45)ccc32)c1 [GSK2608899] | 0 | 29 | 13 | 20 | 2 | 2 | 0 | 0 | 17 | 65 | 35 | 0 | 18 | 4 | 14 | 0 | 20 | 9 | 2 | 0 |
